Test results published in PubChem BioAssay (NCI).
Compounds without any hit were thinned out: in the full panel of roughly 83,000, 20% have a hit.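 Values shown are percent growth following 48 h exposure of cells in 96-well plates to a single concentration of compound; below 10 was considered active.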 Calls of active or inactive are those of the source.

Key:
Experiment in all cases: NCI-60 one-dose screen, 48 h (100 = growth as untreated, 0 = no growth, -100 = all killed)
Conditions in all cases: 10 µM unless noted
NCI-H23 lung = test system: NCI-H23 lung
NCI-H226 lung = test system: NCI-H226 lung
NCI-H322M lung = test system: NCI-H322M lung
HOP-62 NSCLC = test system: HOP-62 NSCLC
NCI-H460 lung = test system: NCI-H460 lung
HOP-92 NSCLC = test system: HOP-92 NSCLC
NCI-H522 lung = test system: NCI-H522 lung
A549/ATCC NSCLC = test system: A549/ATCC NSCLC
786-0 renal = test system: 786-0 renal
COLO 205 colon = test system: COLO 205 colon
DU-145 prostate = test system: DU-145 prostate
K-562 leukemia = test system: K-562 leukemia
MALME-3M melanoma = test system: MALME-3M melanoma
MDA-MB-231 breast = test system: MDA-MB-231 breast
RXF 393 renal = test system: RXF 393 renal
SF-268 CNS = test system: SF-268 CNS
SF-295 CNS = test system: SF-295 CNS
SF-539 CNS = test system: SF-539 CNS
UACC-257 melanoma = test system: UACC-257 melanoma
M14 melanoma = test system: M14 melanoma

Measured: growth

CCCCCCC/C=C/[C@H]1O[C@]2(O)C(=O)C=C3C[C@@H](O[C@@H]4O[C@H](CO)[C@@H](O)C(O)[C@@H]4O)C[C@@H]3[C@H]2C=C1C (stereo partly specified)
active: NCI-H226 lung -20.8% | HOP-62 NSCLC 1.36% | NCI-H522 lung -57.6% | 786-0 renal -52.4% | K-562 leukemia -5.09% | MALME-3M melanoma 1.95% | MDA-MB-231 breast -8.64% | RXF 393 renal -80.3% | SF-539 CNS -43.7% | UACC-257 melanoma -7.54% | M14 melanoma -23.6%
inactive: NCI-H23 lung 43.6% | NCI-H322M lung 54.3% | NCI-H460 lung 38.3% | HOP-92 NSCLC 11.8% | A549/ATCC NSCLC 59.8% | COLO 205 colon 11.8% | DU-145 prostate 20.6% | SF-268 CNS 21.8% | SF-295 CNS 37.5%

Cc1ccc(O)c(C(=O)O)c1
inactive: NCI-H23 lung 100% | NCI-H226 lung 105% | NCI-H322M lung 115% | HOP-62 NSCLC 99.8% | NCI-H460 lung 103% | HOP-92 NSCLC 101% | NCI-H522 lung 99% | A549/ATCC NSCLC 103% | 786-0 renal 104% | COLO 205 colon 120% | DU-145 prostate 114% | K-562 leukemia 98.2% | MALME-3M melanoma 128% | MDA-MB-231 breast 114% | RXF 393 renal 121% | SF-268 CNS 104% | SF-295 CNS 114% | SF-539 CNS 116% | UACC-257 melanoma 108% | M14 melanoma 116%

CC(O)(CO)c1ccccc1 (stereo unspecified)
inactive: NCI-H23 lung 96% | NCI-H226 lung 99.6% | NCI-H322M lung 102% | HOP-62 NSCLC 96.9% | NCI-H460 lung 105% | HOP-92 NSCLC 94.2% | NCI-H522 lung 105% | A549/ATCC NSCLC 99.2% | 786-0 renal 99% | COLO 205 colon 103% | DU-145 prostate 105% | K-562 leukemia 120% | MALME-3M melanoma 95.3% | MDA-MB-231 breast 97.7% | RXF 393 renal 109% | SF-268 CNS 101% | SF-295 CNS 98.6% | SF-539 CNS 92.4% | UACC-257 melanoma 93.9%

N#C/C(=C\c1ccc(Br)cc1)n1nnc2cccc(F)c21
active: NCI-H460 lung -47% | HOP-92 NSCLC -23.7% | COLO 205 colon -12.5% | DU-145 prostate 0.426% | MDA-MB-231 breast -1.07% | RXF 393 renal -23.6% | SF-539 CNS 1.06%
inactive: NCI-H23 lung 23.8% | NCI-H226 lung 41.9% | NCI-H322M lung 32.3% | HOP-62 NSCLC 40% | NCI-H522 lung 18.4% | A549/ATCC NSCLC 20.9% | 786-0 renal 11.2% | K-562 leukemia 12.7% | MALME-3M melanoma 37.7% | SF-268 CNS 24.4% | SF-295 CNS 55.4% | UACC-257 melanoma 37.3%

CN(C)c1ccc(-c2c(C#N)c(N)n3nc(N)c(C#N)c3c2C#N)cc1
inactive: NCI-H23 lung 96.9% | NCI-H226 lung 86% | NCI-H322M lung 82% | HOP-62 NSCLC 57.8% | NCI-H460 lung 70.1% | HOP-92 NSCLC 60.1% | NCI-H522 lung 82.7% | A549/ATCC NSCLC 73.6% | 786-0 renal 93.1% | COLO 205 colon 75.4% | DU-145 prostate 67.1% | K-562 leukemia 109% | MALME-3M melanoma 116% | MDA-MB-231 breast 43.2% | RXF 393 renal 65.5% | SF-268 CNS 77% | SF-295 CNS 104% | SF-539 CNS 78.2% | UACC-257 melanoma 113%

CCOC(=O)N1CCN(CCCCl)CC1
inactive: NCI-H23 lung 103% | NCI-H226 lung 102% | NCI-H322M lung 101% | HOP-62 NSCLC 109% | NCI-H460 lung 105% | HOP-92 NSCLC 95% | NCI-H522 lung 95.4% | A549/ATCC NSCLC 94.8% | 786-0 renal 98.4% | COLO 205 colon 113% | DU-145 prostate 115% | K-562 leukemia 96.2% | MALME-3M melanoma 102% | MDA-MB-231 breast 100% | RXF 393 renal 118% | SF-268 CNS 104% | SF-295 CNS 98.8% | SF-539 CNS 97.7% | UACC-257 melanoma 96.6%

BrC(Br)(Br)c1cnc2ccccc2n1
inactive: NCI-H23 lung 64.2% | NCI-H226 lung 21.3% | NCI-H322M lung 74.9% | HOP-62 NSCLC 60% | A549/ATCC NSCLC 34.6% | 786-0 renal 67.7% | MDA-MB-231 breast 46% | SF-268 CNS 54.5% | SF-295 CNS 74.3% | SF-539 CNS 27.2% | UACC-257 melanoma 39.9% | M14 melanoma 42.9%
active: NCI-H460 lung 8.61% | HOP-92 NSCLC 7.52% | NCI-H522 lung -61.3% | COLO 205 colon -86.4% | DU-145 prostate 4.36% | K-562 leukemia 1.19% | MALME-3M melanoma -10.4% | RXF 393 renal -31.5%

COC(=O)CCCCCCCCC1(C)C=CC(C(C)O)=CC1 (stereo unspecified)
inactive: NCI-H23 lung 96.2% | NCI-H226 lung 97% | NCI-H322M lung 109% | HOP-62 NSCLC 101% | NCI-H460 lung 111% | HOP-92 NSCLC 93.2% | NCI-H522 lung 89% | A549/ATCC NSCLC 94% | 786-0 renal 108% | COLO 205 colon 111% | DU-145 prostate 110% | K-562 leukemia 84.5% | MALME-3M melanoma 105% | MDA-MB-231 breast 110% | RXF 393 renal 107% | SF-268 CNS 105% | SF-295 CNS 109% | SF-539 CNS 112% | UACC-257 melanoma 108% | M14 melanoma 110%

O=C(Cc1ccc(/C=C/C(=O)c2ncc[nH]2)cc1)Nc1ccc(C(F)(F)F)cc1
active: 786-0 renal -43.1% | K-562 leukemia 4.21% | SF-539 CNS -10.1%
inactive: NCI-H23 lung 33.4% | NCI-H226 lung 78.9% | NCI-H322M lung 71.5% | HOP-62 NSCLC 25.8% | NCI-H460 lung 27.1% | HOP-92 NSCLC 70% | NCI-H522 lung 54.7% | A549/ATCC NSCLC 30.8% | COLO 205 colon 36.3% | DU-145 prostate 16.5% | MALME-3M melanoma 86.2% | MDA-MB-231 breast 32.5% | RXF 393 renal 34% | SF-268 CNS 14.4% | SF-295 CNS 22.9% | UACC-257 melanoma 82.1% | M14 melanoma 25.1%

CN1CCN(CC#CCNC(=O)[C@]23CCC(C)(C)C[C@H]2C2=CC[C@@H]4[C@@]5(C)Cc6c([nH]c7ccccc67)C(C)(C)[C@@H]5CC[C@@]4(C)[C@]2(C)CC3)CC1
active: NCI-H460 lung -25.3% | K-562 leukemia 1.31%
inactive: NCI-H23 lung 95.8% | NCI-H226 lung 93.9% | NCI-H322M lung 88.7% | HOP-62 NSCLC 91.9% | HOP-92 NSCLC 52.7% | NCI-H522 lung 67% | A549/ATCC NSCLC 52.8% | 786-0 renal 64.5% | COLO 205 colon 51.2% | DU-145 prostate 61.9% | MALME-3M melanoma 26.6% | MDA-MB-231 breast 74.1% | RXF 393 renal 66.5% | SF-268 CNS 70% | SF-295 CNS 108% | SF-539 CNS 82.6% | UACC-257 melanoma 82.2% | M14 melanoma 51.5%

CCCN=C(N)c1ccc(NC(=O)c2ccc(C(=O)Nc3ccc(C(N)=NCCC)cc3)cc2)cc1
inactive: NCI-H23 lung 93.1% | NCI-H226 lung 73.4% | NCI-H322M lung 96.2% | HOP-62 NSCLC 86.2% | NCI-H460 lung 99.1% | HOP-92 NSCLC 88.6% | NCI-H522 lung 95% | A549/ATCC NSCLC 97.4% | 786-0 renal 98.7% | COLO 205 colon 70.5% | DU-145 prostate 107% | K-562 leukemia 91% | MALME-3M melanoma 88.1% | MDA-MB-231 breast 96.6% | RXF 393 renal 96.5% | SF-268 CNS 95.8% | SF-295 CNS 90.3% | SF-539 CNS 92.8% | UACC-257 melanoma 101% | M14 melanoma 98.4%

COc1ccc2c(c1)c(CC(=O)NCCOCCOCC(=O)Nc1ccc(OC)c(C(N)=O)c1O)c(C)n2C(=O)c1ccc(Cl)cc1
inactive: NCI-H23 lung 90.1% | NCI-H226 lung 91.5% | NCI-H322M lung 92.7% | HOP-62 NSCLC 88.8% | NCI-H460 lung 101% | HOP-92 NSCLC 91.3% | NCI-H522 lung 81.3% | A549/ATCC NSCLC 85.7% | 786-0 renal 73.8% | COLO 205 colon 109% | DU-145 prostate 107% | K-562 leukemia 91.5% | MALME-3M melanoma 118% | MDA-MB-231 breast 92% | RXF 393 renal 92.9% | SF-268 CNS 88.9% | SF-295 CNS 93.8% | SF-539 CNS 99.9% | UACC-257 melanoma 113% | M14 melanoma 98.3%

CC(=O)CCSc1ccc(OC(C)=O)cc1
inactive: NCI-H23 lung 100% | NCI-H226 lung 101% | NCI-H322M lung 103% | HOP-62 NSCLC 98% | NCI-H460 lung 106% | HOP-92 NSCLC 79.8% | NCI-H522 lung 82.3% | A549/ATCC NSCLC 88.3% | 786-0 renal 100% | COLO 205 colon 116% | DU-145 prostate 108% | K-562 leukemia 96.1% | MALME-3M melanoma 115% | MDA-MB-231 breast 91.7% | RXF 393 renal 109% | SF-268 CNS 96.4% | SF-295 CNS 105% | SF-539 CNS 97.3% | UACC-257 melanoma 88.1% | M14 melanoma 103%

CCc1c(Nc2ccc(C)cc2)[nH]c(N)nc1=S
inactive: NCI-H23 lung 97% | NCI-H226 lung 95.3% | NCI-H322M lung 106% | HOP-62 NSCLC 98.1% | NCI-H460 lung 106% | HOP-92 NSCLC 108% | NCI-H522 lung 96.9% | A549/ATCC NSCLC 101% | 786-0 renal 104% | COLO 205 colon 109% | DU-145 prostate 104% | K-562 leukemia 115% | MALME-3M melanoma 103% | MDA-MB-231 breast 98.8% | RXF 393 renal 113% | SF-268 CNS 103% | SF-295 CNS 96.2% | SF-539 CNS 103% | UACC-257 melanoma 104% | M14 melanoma 98.7%

Cc1cc(C(=O)Nc2ncnc3nc[nH]c23)no1
inactive: NCI-H23 lung 101% | NCI-H226 lung 92.3% | NCI-H322M lung 90.6% | HOP-62 NSCLC 92.6% | NCI-H460 lung 106% | HOP-92 NSCLC 102% | NCI-H522 lung 94.3% | A549/ATCC NSCLC 100% | 786-0 renal 103% | COLO 205 colon 104% | DU-145 prostate 108% | K-562 leukemia 87% | MALME-3M melanoma 105% | MDA-MB-231 breast 105% | RXF 393 renal 107% | SF-268 CNS 99.7% | SF-295 CNS 99.3% | SF-539 CNS 96.9% | UACC-257 melanoma 112% | M14 melanoma 99%
